Dicer inh: inhibitors of Dicer pre-microRNA processing, primary screen, biochemical, cat-ELCCA, chemiluminescence | 47,000 compounds, 6% hits | z-score at 25 µM | Endoribonuclease Dicer (Homo sapiens), Q9UPY3 | cat-ELCCA pre-miR-21 Dicer processing; stronger effect = higher value; in the data active means z-score above about 3, passing the limit was not always enough;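 further: plate controls were vehicle for no effect and no enzyme for full effect; higher signal means more uncleaved substrate so more Dicer inhibition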
* = called active by the depositor. This excerpt belongs to a sample that is enriched for hits.

SMILES | Dicer inh
Cc1cc(C)c2c(N)c(C(N)=O)sc2n1 | 0.03
O=S(=O)(NC1=NCC2CCCC2N1)c1ccccc1 (stereo not given) | -2.15
CCOC(=O)C1=C(C)NC2=C(C(=O)CCC2)C1c1ccc(OCC)cc1 (stereo not given) | -0.51
CCOC(=O)c1ccc(NC(N)=S)cc1 | -0.12
COc1cc(NC(=S)NNS(=O)(=O)c2ccc(C)cc2)c(OC)cc1Cl | 2.42
COC(=O)c1scc2c(Sc3nccn3C)cc(C(F)(F)F)nc12 | 0.21
COCCn1c(-c2ccc(F)cc2)cnc1NCc1ccccc1 | -0.33
Cc1ccc(-c2nc3cc(N)ccc3o2)cc1N | 0.6
O=C1C(=O)N(CCCN2CCOCC2)C(c2ccccc2)/C1=C(\O)c1ccccc1 (stereo not given) | 0.77
COC(=O)c1cc(/C=N/NC(=S)NC(C)(C)C)cn1C | 1.26
C#CC(CN1CCCCC1)N1CCCCC1 (stereo not given) | 0.16
O=c1oc(-c2cccc(Br)c2)nc2ccc(O)cc12 | -2.37
O=C(Nc1ccc(Cl)cc1O)c1ccco1 | 5.69*
Cc1noc(N2C(=O)C3C4C=CC(C4)C3C2=O)c1C (stereo not given) | -0.05
N#C/C(=C\N1CCc2ccccc2C1)C(=O)c1cccs1 | 0.66
CC/C(=N\Oc1ccc(C(F)(F)F)cn1)c1ccc(-c2ccccc2F)cc1 | -0.97
CCOC(=O)COc1ccc2c(=O)c(Oc3ccccc3Br)c(C(F)(F)F)oc2c1 | 1.99
Cc1ccc(-c2nnc3c4ccccc4c(C)nn23)cc1S(=O)(=O)NCc1ccccc1 | 2.83
COc1ccccc1C1Nc2c(C)cccc2-c2cc(C)nn21 (stereo not given) | 3.9*
O/N=C1/CCCc2nnc3c(c21)CCCC3 | -1.08
CC(C)(C)C1CCc2oc3ccc(NS(=O)(=O)c4ccc(C(=O)O)cc4)cc3c2C1 (stereo not given) | 4.15*
COc1ccc(CN2CCN(Cc3cc(OC)ccc3O)CC2)cc1 | 2.64
CCNc1nc(SCC(C)=O)nc2sc3c(c12)CCC(C)C3 (stereo not given) | -0.76
CCCCCn1c(-c2cccs2)nc2ccccc21 | -0.91
CSc1nnc(Nc2ccc(Cl)cc2Cl)s1 | 3.85*
SMILES | Dicer inh
COCCCN=C1NC(=O)C(CC(=O)Nc2cc(Cl)ccc2Cl)S1 (stereo not given) | 2.02
O=C1CC(c2ccc3c(c2)OCO3)c2c(ccc3ccccc23)N1 (stereo not given) | 0.95
CCCCc1c(O)nc2sc3ccccc3n2c1=O | 0.25
CCOC(=O)c1c(C)n(-c2ccccc2)c2ccc(O)cc12 | 1.5
C=CCN1C(=O)C(O)(c2c[nH]c3ccccc23)c2ccccc21 (stereo not given) | 1.79
COc1ccc(-c2nc3cc(N)ccc3o2)cc1Br | 3.24*
Cn1nccc1NC(=O)c1nccnc1C(=O)O | -0.01
CCOc1ccc(C2Oc3ccc(Cl)cc3C3CC(c4ccco4)=NN32)cc1 (stereo not given) | 3.82*
Clc1ccc(-c2nc(-c3cc(Cl)c(Cl)s3)cs2)cc1 | 0.48
O=C(CS(=O)(=O)c1ccc(C(F)(F)F)cn1)NNC(=O)Nc1ccccc1 | 0.12
COc1ccc(/C=C(/C(=O)c2ccccc2OCc2ccccc2)[N+](=O)[O-])cc1 | 0.2
CC(C)COC(=O)CSc1nc(N2CCOCC2)c2c(c1C#N)CC(C)(C)OC2 | 1.7
CCOC(=O)Nc1nc2ccc(C)cc2s1 | 0.79
N#Cc1c(=N)nc2oc3ccccc3c3cc(-c4ccccc4)[nH]c1c23 | 0.72
CCN(CC)c1ccc(C2Nc3c(C)cccc3-c3cc(C)nn32)c(O)c1 (stereo not given) | 0.45
C=CCN1C(=O)C(O)(CC(=O)c2ccc(OC)cc2OC)c2cc(Br)ccc21 (stereo not given) | -0.27
N#Cc1ccc(CSC2=NCN(Cc3ccccc3)CN2)cc1 | -0.69
Cn1c(-c2ccc(Cl)cc2)cnc1NCc1ccc(F)cc1 | 2.57
CCc1nnc(NC(=S)NC(=O)c2ccccc2)s1 | -0.73
O=C(O)C1=C(C(=O)Nc2ccccc2)CCCC1 | 0.14
O=C(Nc1c(C(=O)c2ccc(Cl)cc2)oc2ccccc12)c1ccco1 | 0.25
CC(C)OC(=O)c1cc2ccccc2c(=O)s1 | -0.39
COc1ccc(CN2CCN(Cc3c[nH]c4ccccc34)CC2)c(OC)c1 | 2.44
CCSc1cc(C(F)(F)F)c(C(=O)N(CC)c2ccc(Cl)cc2)cn1 | -0.7
COc1ccc(/C(O)=C2/C(=O)C(=O)N(CCCN3CCOCC3)C23C(=O)N(C)c2ccccc23)cc1 (stereo not given) | 1.89
SMILES | Dicer inh
Cc1ccc(C)n1-c1ccc(SCC(=O)O)cc1 | 1.96
N=C1C(c2nc3ccccc3s2)=C(O)CN1C1CCCCC1 | 3.09*
N#CC1(NC2CCCCC2)CCCCC1 | 0.21
O=C(O)CCCN1C(=O)C(=O)/C(=C(/O)c2ccccc2)C1c1ccc(Br)cc1 (stereo not given) | 3.91*
CCCc1[nH]nc2c1C1(CCN(C)CC1C)C(C#N)=C(N)O2 (stereo not given) | -2.39
COc1ccc(C2Nc3c(C)cc(C)cc3-c3cc(C)nn32)c(OC)c1 (stereo not given) | 3.62*
CCOc1ccc2c(c1)C(C)CC(C)(C)N2C(=O)NC1CCCCC1 (stereo not given) | 1.58
COc1ccc(CNCc2ccc(SC)cc2)cc1 | 3.85*
CSc1c(-c2cccs2)c(N)nn1S(=O)(=O)c1ccccc1 | 3.94*
Cc1ccc(CSC2=NCC(C)N2)cc1 (stereo not given) | 3.24*
O=C(O)C1C2CCC(O2)C1C(=O)N1CCN(c2ccc(F)cc2)CC1 (stereo not given) | 0.24
CCCCN1Cc2c(n(CC(=O)OCC)c3cc(-c4ccccc4)nn3c2=O)C1=O | -0.3
CSC1=NC(C)(C)Cc2cc3c(cc21)OCCO3 | 3.29*
CN(n1cnc2ccsc2c1=O)S(C)(=O)=O | -0.09
CC1(C)CC(N2CCN(C3CC(C)(C)NC(C)(C)C3)CC2)CC(C)(C)N1 | -0.96
CCOC(=O)C(C(C)=O)c1c([N+](=O)[O-])c(=O)n(-c2ccccc2)c2ccccc12 (stereo not given) | 0.94
O=C(O)c1cccc2cccc(-c3cccc4cccc(C(=O)O)c34)c12 | -1.59
CC12CCC(C1)C(C)(C)C2NS(=O)(=O)c1cc(Cl)c(Cl)cc1Cl (stereo not given) | -0.29
O=C(CCCN1CCN(c2ccccn2)CC1)c1ccc(F)cc1 | 1.25
Cc1ccc(C(C)(SCC(=O)O)SCC(=O)O)cc1 | -0.53
Cc1ccc2ccc(C(Nc3ccccn3)c3cccs3)c(O)c2n1 (stereo not given) | 2.75
C=CCOc1cccc(C2c3c(oc4ccc(C)cc4c3=O)C(=O)N2CCOC)c1 (stereo not given) | -0.43
CCSc1nnc2[nH]c(=O)cc(N)n12 | 2.48
CC(C)(C)NC(=O)CSc1nc2ccccc2[nH]1 | 4.86*
CSC1=NCCN1S(=O)(=O)c1cc(Cl)c(Cl)cc1Cl | -1.14
O=C(O)Cn1nnc(-c2ccccc2F)n1 | 1.51
Cc1ccc(S(=O)(=O)NC(C)(C)CO)cc1-c1nnc2c3ccccc3c(C)nn12 | 0.08
COC(=O)CS/C(=C(\C=N\O)c1ccccc1)C(F)(F)F | 1.29
CC1=C(C(=O)OC2CCCCC2)C(c2ccccn2)C2=C(CC(c3ccccc3)CC2=O)N1 (stereo not given) | 0.33

Screening results (PubChem BioAssay)
